Compound activity deposited in PubChem by National Center for Advancing Translational Sciences (NCATS).
The list is not random: actives were taken first. Their share in the collection is about 21%.
HCV inhibitor: HCV inhibition; Huh7.5.1 HCVcc-Cre infection, luciferase reporter, 44 h; Potency, µM (doses to about 41.8 µM), for the others: top-dose activity change, negative = inhibition, hits mostly inhibitors; 3.4% of 340,000 active; further: potency means the concentration at half of the fitted maximal effect; on the % scale 0 is the no-effect control and ±100 the full control effect
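After 44 h co-culture of compound, cells and HCVcc-Cre (~0.5 moi), substrate is added for 15 min at room temperature and luciferase measured over 15 sec. Cells were seeded at 1,000/well and pre-cultured 4 h.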
Pf growth 48h: P. falciparum growth inhibition at 48 hours (one generation); Potency, µM (doses to about 28.7 µM), for inactives: at the top dose activity change, negative = inhibition, most hits filed as inhibitors; 5.9% of 310,000 active; P. falciparum luciferase growth in erythrocytes, 48 h; further: potency means the concentration at half of the fitted maximal effect; on the % scale 0 is the no-effect control and ±100 the full control effect
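Compounds are pin-transferred into medium, infected erythrocytes (2% hematocrit, 0.1% parasitemia final) are added, and plates sit one parasite generation at 37 C in 5% CO2. Detection reagent is then added and luminescence measured.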
HCMV inh: inhibitors of human cytomegalovirus | AID 1259415 | activity change, negative = inhibition, % at 57.5 µM | HFF cells, HCMV-luciferase reporter, 72 h; stronger effect = lower value | 4.5% of 410,000 active; in the data active means activity change below about -60%; inconclusive means no clear call, values can overlap the other calls; inactive means above about -39%; further: on the % scale 0 is the no-effect control and ±100 the full control effect
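Inhibition of viral replication was scored as loss of reporter luminescence in HFFs infected with HCMV-luciferase (MOI 1 PFU/cell) for 72 h; compounds tested at 2 doses, normalized to buffer and Salinomycin controls.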
Shiga toxin inh: blocks Shiga toxin action in Vero cells | Vero cells, Shiga toxin protein synthesis inhibition reporter | inhibition, % at 38.7 µM | 9.2% of 290,000 active | AID 2315; in the data active means inhibition mostly above about 28%, no sharp cut-off; inactive means mostly below about 43%; further: 0% is about no effect
CHX counter: affects cycloheximide protein synthesis inhibition readout, counter-screen | cell reporter, cycloheximide protein synthesis inhibition counterscreen | max response, % | 12% of 300,000 active | AID 2314; in the data active means max response mostly above about 13%, no sharp cut-off; inactive means mostly below about 14%; further: read at 38.3 µM for the half of the compounds with a filed dose; 0% is about no effect
Pf growth 96h: P. falciparum growth inhibition at 96 hours. Potency, µM (highest dose often 28.7 µM), for inactives: at the top dose activity change, negative = inhibition, usual class: inhibitors. P. falciparum luciferase reporter growth, 96 h. AID 504834. 6.9% of 320,000 active; further: potency means the concentration at half of the fitted maximal effect; on the % scale 0 is the no-effect control and ±100 the full control effect
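Compounds incubated with erythrocytes infected by luciferase-expressing P. falciparum (2% hematocrit, 0.05% parasitemia final) for 96 hours, 37 C in 5% CO2. Growth inhibition scored as decreased luciferase luminescence.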
* = called active by the depositor; ? = inconclusive; · = no result given; [ ] = remark or other dose. Unless noted, the call rests on the fitted dose curve; in most records, active means well fitted inhibition curve with a large enough effect; inconclusive means small, poorly fitted or top-dose-only effect, or another doubt; inactive means no such curve, though single readings can be large or run the other way.

SMILES	HCV inhibitor	Pf growth 48h	HCMV inh	Shiga toxin inh	CHX counter	Pf growth 96h
CCc1ccc(NC(=O)C2(c3cccs3)CCOCC2)cc1	·	·	4	·	·	·
Cc1ccc(C)c(N2CCN(C(=O)CS(=O)(=O)c3cccc4nsnc34)CC2)c1	·	·	-25	·	·	·
O=C(C(Cc1ccccc1)N1C(=O)c2ccccc2C1=O)N1c2ccccc2CCc2ccccc21 (centres undefined)	10µM*	?	-66*	25	6	-23%
CN(c1ccc(OCC(=O)OCC(=O)Nc2ccc(F)cc2)cc1)S(=O)(=O)c1ccc(Cl)cc1	45%	-7%	15	-14	-5	?
O=C(c1ccc(Br)s1)N1CCN(c2ccccn2)CC1	6%	?	-2	28	10	240%
COc1ccc([C@H]2C[C@@H](O)[C@H](n3cc(-c4ccc(F)cc4)nn3)CN2CC2CCCCC2)cc1	·	·	8	·	·	·
Cc1cc2nc3n(c2cc1C)C(C)(C(=O)Nc1ccc2ccccc2c1)CCC3 (centres undefined)	·	·	32	·	·	·
Cc1ccccc1CNC(=O)c1ccc2ccccc2n1	-26%	6%	3	2	-3	7%
CN1C=Nc2c(ncn2C2CCC(CO)O2)C1O (centres undefined)	·	·	3	·	·	·
COCc1cc(N2CCNC[C@@H]2C)ccc1N1CCS(=O)(=O)CC1	·	·	28	·	·	·
COc1cccc(NC(=O)CCSc2ccc3ccccc3n2)c1	11%	43%	-1	17	15*	6.6µM*
Cc1ccc(S(=O)(=O)c2cnc(SCC(=O)Nc3ccc4c(c3)OCCO4)[nH]c2=O)cc1	·	·	10	·	·	·
CCc1ccc(C(=O)NC(CCSC)C(=O)OC)cc1 (centres undefined)	-12%	?	4	15	17*	117%
O=C(NC1CC(=O)c2sccc21)c1ccc(Cl)cc1Cl (centres undefined)	-1%	120%	-12	33	32*	86%
CSc1nsc(SCC(=O)Nc2ccc(F)cc2F)n1	-12%	86%	-9	52*	32*	23%
CC1(C)C[C@@H]2C[C@@](C)(CN2C(=O)c2cc(COc3cccc(C(F)(F)F)c3)on2)C1	10µM*	40%	?	42*	12	27%
COc1cc2c(cc1Cl)C(=O)C(F)(c1ccccc1)C(=O)N2 (centres undefined)	14%	?	33	-8	-2	-5%
O=C(Nc1ccc(OC(F)(F)F)cc1)C1=NCCN1	16%	1%	11	38*	40*	-9%
O=C(Cn1c(=O)[nH]c2ccccc2c1=O)Nc1ccc2c(c1)OCO2	-11%	14%	-22	21	10	22%
CCOc1ccccc1CNC(=O)c1cc2c(=O)n(Cc3ccccc3)ccc2nc1C	·	·	-23	·	·	·
CCOC(=O)c1sc(NC(=O)Nc2ccc(F)cc2)nc1C	?	81%	131	121*	93*	-22%
O=C(Nc1ccc2c(c1)OCO2)c1ccc(Br)s1	?	189%	130	45*	35*	8.3µM*
CCOc1ccc(-n2c(=O)c3sccc3n(CC(=O)NCC3CCCO3)c2=O)cc1 (centres undefined)	9%	39%	?	-17	-4	?
O=C(C1CCCN(S(=O)(=O)c2cccc3cccnc23)C1)N1CCN(c2ccccc2F)CC1 (centres undefined)	-14%	·	-12	-6	-3	15µM*
O=C(COC(=O)c1ccccc1NC(=O)C1CC1)c1ccc2c(c1)OCCO2	-24%	4%	-15	75*	54*	?
O=C(NCc1ccc2c(c1)OCO2)c1ccc2c(c1)C(=O)N(Cc1cccnc1)C2=O	14%	10%	-9	-6	-1	?
CC1(c2ccccc2)NC(=O)N(CC(=O)Nc2cc(S(=O)(=O)N3CCOCC3)ccc2Cl)C1=O (centres undefined)	2%	-22%	?	2	-3	-2%
CCCCN1C(=O)C(CC(=O)NCCc2ccccn2)CC(C(=O)N(C(C)C)C(C)C)=C1C (centres undefined)	·	·	3	·	·	·
